These results are taken from the antibiotic and cytotoxicity screens of Wong et al. (2023).

Molecules are shown by their SMILES. Hit rate of the full screen: of about 39,000 compounds, about 3,300 (8.5%) were called active. The list comes from a sample in which actives are over-represented; it also holds similar structures and randomly drawn compounds.

This assay has as its system HepG2. Briefly: cytotoxicity call (relative viability < 0.9). The settings on record: 10 µM.
Consider `CN(C)S(=O)(=O)N1CCO[C@@H]2CN(c3ncc(F)cn3)C[C@@H]21`, for which the cytotoxicity call was “inactive”.
To `O=C(NCc1cccc(F)c1)[C@@H]1[C@@H](CO)[C@@H]2Cn3c(cccc3=O)[C@H]1N2C(=O)c1cnccn1` belongs “inactive”; to `CC(C)C[C@@H](NC(=O)[C@@H](C)N)C(=O)O`, “inactive”.
Next, `COc1ccc(NC(=O)N(C)C[C@H]2Oc3c(NS(=O)(=O)c4c(C)noc4C)cccc3C(=O)N([C@@H](C)CO)C[C@H]2C)cc1`: “inactive”.
To `C[C@@H]1CCCCO[C@@H](CN(C)Cc2ccccc2)[C@H](C)CN([C@H](C)CO)C(=O)c2cc(NC(=O)Nc3ccc(F)cc3)ccc2O1` belongs “inactive”; to `C[C@H](CO)N1C[C@H](C)[C@@H](CN(C)S(=O)(=O)c2cccc(F)c2)Oc2ncc(Br)cc2C1=O`, “inactive”.
Turning to `C[C@H](CO)N1C[C@H](C)[C@@H](CN(C)Cc2ccc(C(=O)O)cc2)Oc2c(NC(=O)c3cnccn3)cccc2C1=O`, the cytotoxicity call was “inactive”.
To `CC(=O)Nc1nc(C(=O)O)cs1` belongs “inactive”; to `CC(C)NC(=O)Nc1ccc2c(c1)C(=O)N([C@H](C)CO)C[C@@H](C)[C@H](CN(C)CC1CCCCC1)OCCCC[C@H](C)O2`, “inactive”; to `C[C@@H]1CN([C@@H](C)CO)C(=O)c2cc(NC(=O)c3ccccc3)ccc2O[C@@H](C)CCCCO[C@H]1CN(C)C(=O)Nc1ccc2c(c1)OCO2`, “inactive”.
To `C[C@H](CO)N1C[C@H](C)[C@@H](CN(C)Cc2ccc(-c3ccccc3)cc2)Oc2ccc(NC(=O)Nc3ccccc3)cc2CC1=O` belongs “active”; to `CC(=O)N1CCN(CC(=O)NS(=O)(=O)c2ccccc2)CC1`, “inactive”; to `COCC(=O)Nc1ccc2c(c1)C(=O)N(C)C[C@@H](OC)[C@@H](C)CN(Cc1ccccc1OC)[C@H](C)CO2`, “inactive”.
Next, `C[C@@H]1CN([C@H](C)CO)C(=O)c2cc(NC(=O)Nc3cccc4ccccc34)ccc2O[C@@H]1CN(C)S(=O)(=O)c1ccc(Cl)cc1`: “inactive”; `C[C@H]1CCCCO[C@H](CN(C)Cc2ccc(C(F)(F)F)cc2)[C@@H](C)CN([C@@H](C)CO)C(=O)c2cc(NS(=O)(=O)c3cccs3)ccc2O1`: “inactive”; `Cc1ccc(S(=O)(=O)N(C)C[C@H]2OCCCC[C@@H](C)Oc3ccc(NC(=O)Nc4ccc(F)cc4)cc3C(=O)N([C@@H](C)CO)C[C@H]2C)cc1`: “active”.
Consider `O=S(=O)(NCC[C@@H]1CC[C@H](NS(=O)(=O)c2ccccc2Cl)[C@H](CO)O1)c1ccc(F)cc1`, for which the cytotoxicity call was “inactive”.
To `C[C@@H]1CN([C@H](C)CO)C(=O)c2cccc(NS(=O)(=O)c3cn(C)cn3)c2O[C@@H]1CN(C)Cc1ccncc1` belongs “inactive”; to `COc1ccc(NC(=O)Nc2ccc3c(c2)C(=O)N([C@@H](C)CO)C[C@@H](C)[C@H](CN(C)Cc2ccc(Cl)c(Cl)c2)OCCCC[C@H](C)O3)cc1`, “inactive”.
Next, `C[C@H](CO)N1C[C@H](C)[C@H](CN(C)CC2CCCCC2)Oc2ccc(NC(=O)Cc3cn(C)c4ccccc34)cc2CC1=O`: “inactive”; `C[C@H](CO)N1C[C@H](C)[C@H](CN(C)CC2CCCCC2)Oc2c(NC(=O)CCCCCC(=O)Nc3ccccc3N)cccc2C1=O`: “inactive”; `NCC(=O)NCC(=O)O`: “inactive”.
To `CC(C)=C[C@H]1[C@@H](c2nc3ccc(Br)cc3[nH]2)C1(C)C` belongs “inactive”.
Turning to `C[C@H]1CN([C@@H](C)CO)C(=O)c2cc(C#CCC3CCCC3)cnc2O[C@@H]1CN(C)C(=O)c1cnccn1`, the cytotoxicity call was “inactive”.
Next, `C[C@@H]1CN([C@H](C)CO)C(=O)c2cc(NC(=O)Cc3cn(C)c4ccccc34)ccc2O[C@@H]1CN(C)Cc1ccc(-c2ccccc2)cc1`: “inactive”; `NNC(=O)c1nnn(-c2nonc2N)c1CN1CCCCC1`: “inactive”; `COc1ccc(-c2coc3cc(OC)cc(OC)c3c2=O)cc1`: “inactive”.
Next, `CC(C)NC(=O)N[C@@H]1C=C[C@@H](CC(=O)O)O[C@H]1CO`: “inactive”; `Nc1nnc([C@H]2CCCO2)o1`: “inactive”.
To `Cc1ccc(S(=O)(=O)Nc2ccc3c(c2)C(=O)N([C@@H](C)CO)C[C@@H](C)[C@H](CN(C)Cc2ccc(Cl)c(Cl)c2)O3)cc1` belongs “inactive”; to `O=C(CCCCCCC(=O)Nc1ccc([C@H]2C[C@H](c3ccccc3)O[C@H](c3ccc(Oc4ccccc4)cc3)O2)cc1)NO`, “inactive”; to `CCS(=O)(=O)N1C[C@]2(CCN(CC2)Cc2cccc(c2)OC)c2c([nH]c3cc(ccc23)OC)[C@@H]1CO`, “inactive”.
Regarding `O=c1c(O)c(-c2cc(O)c(O)c(O)c2)oc2cc(O)cc(O)c12`, the cytotoxicity call was “inactive”.
To `C[C@H](CO)N1C[C@H](C)[C@@H](CN(C)Cc2ccc(Cl)c(Cl)c2)Oc2ccc(NC(=O)Cn3cnnn3)cc2CC1=O` belongs “inactive”; to `C[C@H]1CN([C@@H](C)CO)C(=O)Cc2cc(NC(=O)NC3CCCCC3)ccc2O[C@H]1CN(C)Cc1ccc(C(F)(F)F)cc1`, “active”.
Consider `O=C(CN1CCOCC1)NCC[C@@H]1CC[C@@H](NC(=O)c2ccccc2F)[C@@H](CO)O1`, for which the cytotoxicity call is “inactive”.
Next, `CC(=O)OCCc1nc(C(=O)NCc2ccc3c(c2)OCO3)cc2c1[C@@H](CCO)N([S@](=O)C(C)(C)C)C2`: “inactive”; `C[C@H]1CCCCO[C@@H](CN(C)C(=O)c2ccccc2)[C@@H](C)CN([C@@H](C)CO)C(=O)c2cc(NC(=O)Nc3ccc(C(F)(F)F)cc3)ccc2O1`: “inactive”; `O=C(Oc1ccccc1C(=O)O)c1ccccc1O`: “inactive”.
Next, `CN(C)Cc1cn(CC[C@@H]2CC[C@@H](NC(=O)Cc3cccnc3)[C@@H](CO)O2)nn1`: “inactive”; `CCCC(=O)Nc1ccc2c(c1)OC[C@@H](C)N(S(=O)(=O)c1cn(C)cn1)C[C@@H](C)[C@H](OC)CN(C)C2=O`: “inactive”; `COc1cc(C(=O)OCCCN2CCCN(CCOC(=O)c3cc(OC)c(OC)c(OC)c3)CC2)cc(OC)c1OC`: “inactive”.
Next, `Oc1c(I)cc(I)c2cccnc12`: “active”.
As for `Cc1ccc(N2CC[C@@H](CN)C2)cc1`, the cytotoxicity call was “inactive”.
To `O=C(C[C@H]1CC[C@H]2[C@@H](COC[C@H](O)CN2C(=O)C2CC2)O1)NCc1ccncc1` belongs “inactive”; to `COc1ccc([Si](C)(C)[C@H]2[C@H](CCO)O[C@@]3(C(=O)N(Cc4ccccc4)c4ccc(N5C(=O)c6cccc7cccc5c67)cc43)[C@@H]2C)cc1`, “active”.
Next, `C[C@@H]1CCCCO[C@@H](CN(C)S(=O)(=O)c2ccc(F)cc2)[C@@H](C)CN([C@@H](C)CO)C(=O)c2cc(NC(=O)Nc3ccc(C(F)(F)F)cc3)ccc2O1`: “active”; `CS(=O)(=O)O.CSc1ccc2c(c1)C(N1CCN(C)CC1)Cc1ccccc1S2` (configuration not stated): “active”; `COc1ccc(NC(=O)N(C)C[C@H]2OCCCC[C@@H](C)Oc3ccc(NS(=O)(=O)c4ccc(C)cc4)cc3C(=O)N([C@@H](C)CO)C[C@H]2C)cc1`: “inactive”.
To `C[C@@H]1CN([C@@H](C)CO)C(=O)Cc2cc(NS(=O)(=O)c3ccc(F)cc3)ccc2O[C@@H]1CN(C)CC1CC1` belongs “inactive”.
As to `C[C@H]1CN([C@@H](C)CO)C(=O)CCCn2cc(nn2)CO[C@H]1CN(C)C(=O)c1ccc(N2CCN(C)CC2)cc1`, the cytotoxicity call is “inactive”.
Next, `CC(C)NC(=O)N(C)C[C@@H]1Oc2ccc(NS(=O)(=O)c3ccccc3)cc2C(=O)N([C@@H](C)CO)C[C@H]1C`: “inactive”; `COc1ccc(S(=O)(=O)Nc2ccc3c(c2)C(=O)N([C@H](C)CO)C[C@@H](C)[C@H](CN(C)Cc2ccc(C(F)(F)F)cc2)OCCCC[C@@H](C)O3)cc1`: “active”; `CCC(=O)Nc1ccc2c(c1)OC[C@@H](C)N(S(=O)(=O)c1cn(C)cn1)C[C@@H](C)[C@H](OC)CN(C)C2=O`: “inactive”.
To `COc1ccc(NC(=O)Nc2ccc3c(c2)CC(=O)N([C@@H](C)CO)C[C@H](C)[C@H](CN(C)Cc2ccc(C(F)(F)F)cc2)O3)cc1` belongs “active”; to `CN1CCN(C(=O)C[C@H]2CC[C@@H]3[C@H](COC[C@@H](O)CN3Cc3ccc(Oc4ccccc4)cc3)O2)CC1`, “active”; to `Nc1nc2c(ncn2COCCO)c(=O)[nH]1`, “inactive”.
As to `C[C@@H]1CN([C@H](C)CO)C(=O)c2cc(NC(=O)CCC(F)(F)F)ccc2O[C@H]1CN(C)Cc1ccc(C(F)(F)F)cc1`, the cytotoxicity call was “inactive”.
Next, `O=C(C[C@H]1CC[C@H]2[C@@H](COC[C@@H](O)CN2S(=O)(=O)c2cccc(F)c2)O1)NCCCN1CCOCC1`: “inactive”.
